Laboratory results reported in PubChem BioAssay (NCI).
This is part of a sample that, as a whole, favours compounds with a hit. Of some 83,000 tested, about 20% had one in any assay.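 48-hour exposure, single concentration, 96-well plates; percent growth endpoint where 0 means no net growth. Active: below 10.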 Calls of active or inactive are those of the source.

Key:
Experiment in all cases: NCI-60 one-dose screen, 48 h (100 = growth as untreated, 0 = no growth, -100 = all killed)
Conditions in all cases: 10 µM unless noted
[1] = system: DU-145 prostate
[2] = system: K-562 leukemia
[3] = system: MALME-3M melanoma
[4] = system: MDA-MB-231 breast
[5] = system: RXF 393 renal
[6] = system: SF-268 CNS
[7] = system: SF-295 CNS
[8] = system: SF-539 CNS
[9] = system: UACC-257 melanoma
[10] = system: M14 melanoma

Measured: growth

COc1cc2c(cc1OCCCN1CCN(CCCOc3cc4c(cc3OC)C(=O)N3CC(F)(F)C[C@H]3C=N4)CC1)N=C[C@@H]1CC(F)(F)CN1C2=O
inactive: [1] 16.3% | [2] 36.5% | [3] 89% | [4] 85.3% | [5] 86.2% | [6] 14.6% | [7] 30.6% | [8] 51% | [9] 85.3% | [10] 70.2%

COc1ccc(-c2cc(-c3cccnc3)nc3sc4c(=O)[nH]c(-c5ccc(Cl)cc5)nc4c23)cc1OC
inactive: [1] 105% | [2] 85.7% | [3] 115% | [4] 76.7% | [5] 103% | [6] 93.4% | [7] 99.5% | [8] 96.1% | [9] 97.5% | [10] 106%

CN(C)CCNC(=O)c1cc2c3cc(Cl)ccc3[nH]c2c2ncccc12
active: [1] 7.58% | [2] -25.1% | [3] -29.9% | [8] 5.06% | [10] -81%
inactive: [4] 30.3% | [5] 15.5% | [6] 13.5% | [7] 22.1% | [9] 18.4%

CN(C)CC(C)(C)C(=O)/C=C/c1ccccc1
active: [1] -46.5% [25 µM] | [2] 1.32% [25 µM] | [3] -69.5% [25 µM] | [4] -10.9% [25 µM] | [5] -77.2% [25 µM] | [6] 1.85% [25 µM] | [7] 7.02% [25 µM] | [8] -77.2% [25 µM] | [9] -43.5% [25 µM] | [10] -50.4% [25 µM]

CCOc1nc(-c2ccccc2)cc2c(O)c(C(=O)N/N=C/c3ccccc3)[nH]c(=O)c12
inactive: [1] 115% | [2] 48.2% | [3] 136% | [4] 117% | [5] 119% | [6] 106% | [7] 134% | [8] 112% | [9] 101% | [10] 118%

COc1ccc(/C=N/C2=C(C#N)C(c3ccccc3)c3ccc4ccccc4c3O2)cc1 (stereo not given)
active: [7] 9% | [8] -8.29% | [10] 2.72%
inactive: [1] 25.6% | [2] 12.2% | [3] 43.6% | [4] 18.7% | [5] 26% | [6] 46.5% | [9] 48.4%

CSc1nc2ncc([N+](=O)[O-])c(=O)n2[nH]1
inactive: [1] 110% | [2] 104% | [3] 101% | [4] 108% | [5] 105% | [6] 98.8% | [7] 96.6% | [8] 100% | [9] 105% | [10] 98.4%

Nc1nc(N)c(-c2ccc(Cl)c(Cl)c2)c(CBr)n1
inactive: [1] 83.2% | [2] 36.8% | [3] 89% | [4] 82.2% | [5] 90.6% | [6] 94% | [7] 55.7% | [8] 65.4% | [9] 68.5% | [10] 50.5%

Cc1c2cnccc2c(C)c2c1c1cc(C#N)ccc1n2C
active: [1] 3.34% | [2] -8.24% | [3] -77.4% | [4] -23.5% | [5] -85.1% | [6] -8.27% | [7] -11.7% | [8] -61.7% | [9] -29% | [10] -83.3%

NC(=O)C(=O)c1ccccc1NC=O
inactive: [1] 106% | [2] 92.3% | [3] 96.8% | [4] 97.7% | [5] 110% | [6] 97.2% | [7] 104% | [8] 102% | [9] 98.7% | [10] 92.7%

CNc1nnc2n(-c3ccccc3)c(=O)c3cnn(-c4ccccc4)c3n12
inactive: [1] 102% | [2] 85.7% | [3] 131% | [4] 103% | [5] 98.2% | [6] 96.1% | [7] 78.8% | [8] 83.5% | [9] 95.7% | [10] 79.1%

NS(=O)(=O)c1ccc(N=Nc2c(O)n(Cc3ccccc3)c3ccc(Cl)cc23)cc1
inactive: [1] 87.3% | [2] 82.4% | [3] 70.5% | [4] 75.9% | [5] 45.5% | [6] 65.2% | [7] 93.7% | [8] 61.5% | [9] 92.1% | [10] 88.1%

COc1ccc2c(c1)N(CCO)C1=C(C(=O)OC1)C2c1cccc(F)c1 (stereo not given)
inactive: [1] 10.1% | [3] 55.7% | [4] 36% | [5] 31.3% | [6] 35.5% | [9] 67.6%
active: [2] 9.63% | [7] -15.6% | [8] -17.3% | [10] -1.78%

CCCCNC(=O)Oc1ccc(/C(=C(/C)Cc2ccc(OC)cc2)c2ccc(OCCN(CC)CC)cc2)cc1
active: [2] 3.84%
inactive: [1] 91.7% | [3] 88.1% | [4] 88.8% | [5] 81.7% | [6] 86.2% | [7] 86.6% | [8] 77.8% | [9] 90.7% | [10] 52.1%

CCOC(=O)c1c(NC(=O)c2cccc(C(F)(F)F)c2)sc2c(CN(C)C)c(O)ccc12
active: [2] 2.41% | [3] -38.5% | [9] -10.5% | [10] -57.8%
inactive: [1] 72.5% | [4] 58.9% | [5] 38.4% | [6] 84.7% | [7] 96.2% | [8] 49.3%

NS(=O)(=O)c1ccccc1NC(=O)Nc1nc2ccccc2s1
inactive: [1] 106% | [2] 97.5% | [3] 91.9% | [4] 97% | [5] 98.4% | [6] 98.1% | [7] 94.6% | [8] 95.8% | [9] 102% | [10] 93.5%

N#CC1=C(c2ccccc2)Nc2c(c(-c3ccc(Cl)cc3)nn2-c2ccccc2)C12C(=O)Nc1ccc(Cl)cc12 (stereo not given)
inactive: [1] 86.1% | [2] 65.9% | [3] 86.4% | [4] 58.8% | [5] 49.8% | [6] 55.3% | [7] 56.5% | [8] 85.2% | [9] 73% | [10] 72.7%

C=CCOC(=O)Nc1cccn([C@H](Cc2ccccc2)C(=O)NCCC(C)C)c1=O
inactive: [1] 110% | [2] 110% | [3] 103% | [4] 101% | [5] 110% | [6] 106% | [7] 94.5% | [8] 109% | [9] 102% | [10] 121%

COc1cc2c(c(OC)c1OC)CCC(c1cccc(C(=O)Nc3ccc(C#N)cc3)c1)O2 (stereo not given)
inactive: [1] 66.5% | [2] 20.4% | [3] 58.2% | [4] 49.4% | [5] 78.8% | [6] 80.1% | [7] 42.5% | [8] 68.8% | [9] 44.5% | [10] 37.7%

NC(Cc1ccc(O)c([N+](=O)[O-])c1)C(=O)O (stereo not given)
inactive: [1] 106% | [2] 101% | [3] 109% | [4] 113% | [5] 108% | [6] 99.8% | [7] 117% | [8] 100% | [9] 99.8% | [10] 101%

CC1OC(n2c3ccccc3c3c4c(c5c6ccccc6[nH]c5c32)C(=O)N(CCN2CCCC2)C4=O)CC(O)C1O (stereo not given)
active: [2] 3.65%
inactive: [1] 30.2% | [3] 72.3% | [4] 74.7% | [5] 30.7% | [6] 37% | [7] 26.6% | [8] 39.4% | [9] 84.5% | [10] 38.6%

Cc1ccc(-c2nc(N3CCCNCC3)c3oc(-c4ccc(C)cc4)nc3n2)cc1
inactive: [1] 42% | [3] 106% | [5] 80.6% | [6] 90.2% | [7] 108% | [8] 73.8% | [9] 101%
active: [2] -76% | [4] -78.8% | [10] -94.7%

CCOCCNC1=C(Cl)C(=O)c2ccccc2C1=O
inactive: [1] 76.3% | [2] 91.8% | [3] 106% | [4] 116% | [5] 123% | [6] 101% | [7] 95.1% | [8] 121% | [9] 98.2% | [10] 110%

Cn1ccnc1C(=O)/C=C/c1ccc(CC(=O)Nc2cc(C(F)(F)F)cc(C(F)(F)F)c2)cc1
inactive: [1] 73.4% | [2] 61.6% | [3] 77.9% | [4] 78.1% | [5] 56.2% | [6] 64.9% | [7] 84.3% | [8] 67.1% | [9] 72.8% | [10] 80.5%

C#CCNC(=O)[C@H](CC)[C@H]1CC[C@H](C)[C@H]([C@@H](C)[C@H](O)[C@H](C)C(=O)[C@H](CC)C2O[C@]3(C=CC(=O)[C@]4(CC[C@@](C)([C@H]5CC[C@](O)(CC)[C@H](C)O5)O4)O3)[C@H](C)C[C@@H]2C)O1 (stereo not given in full)
inactive: [1] 22.6% | [3] 48.8% | [5] 14% | [6] 45.9% | [7] 43.9% | [9] 68.1%
active: [2] 8.66% | [4] -0.208% | [8] 6.76% | [10] -11.9%

Cc1ccc2c(c1)=C/C(=C\c1cc(-c3ccccc3)oc1O)C(=O)N=2
inactive: [1] 104% | [2] 91.7% | [3] 110% | [4] 116% | [5] 106% | [6] 91.6% | [7] 93.1% | [8] 101% | [9] 109% | [10] 90.6%
